Source: PubChem BioAssay (National Center for Advancing Translational Sciences (NCATS))
This is a sample that favours compounds with a hit; in the whole collection about 1.9% have one here.
HTT promoter inh: Primary qHTS for Identification of Small Molecule Inhibitors of Huntingtin Promoter Activity | HEK293 HTT promoter firefly luciferase reporter, 24 h | Potency, µM (top dose mostly 57.5 µM), for the others: top-dose activity change, negative = inhibition, most hits filed as inhibitors | 48,000 compounds, 0.93% hits | AID 1508623, 2021; note: nearly all actives have a fitted effect of over 50% in size
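HEK293 Fluc reporter, 2,500 cells/well, 24 h pre-culture; cpds up to 57.5 uM final, 24 h 37 degrees C; Dual-Glo, 10 min RT; normalized vehicle = 0%, zero RLU = -100%.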
p53null 39C kill: qHTS Screen for Compounds that Selectively Target Cancer Cells with p53 Mutations: Cytotoxicity of p53 Null Cells at the Nonpermissive Temperature; H1299 p53-null (neo) cells, 39C, ATPlite viability, 24 h; Potency, µM (doses to about 46.1 µM), for the others: top-dose activity, negative = cell killing, hits mostly cytotoxic; 55,000 compounds, 0.97% hits; AID 904, 2007;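 note: 0% = DMSO only and -100% = full killing by 100 µM tamoxifen; nearly all actives have a fitted effect of over 50% in size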
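H1299 lung cancer cells, p53-null (H1299-neo) or expressing p53 A138V (H1299-p53A138V), were plated overnight at 37C, then exposed to compounds at up to 46 uM for 24 hr at 39C. Viability was read by ATP-based luminescence.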
HTT-AS promoter: Primary qHTS for Identification of Small Molecule Activators of Huntingtin-Antisense Promoter Activity; AID 1508624, 2021; Potency, µM (top dose mostly 57.5 µM), for inactives: at the top dose activity change, positive = activation, most hits filed as activators; 48,000 compounds, 0.24% hits; HEK293 HTT-AS promoter firefly luciferase reporter, 24 h; response scale: percent change from vehicle, -100% = no light; note: nearly all actives have a fitted effect of over 55% in size
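HEK293 Fluc reporter, 2,500 cells/well, 24 h pre-culture; cpds up to 57.5 uM final, 24 h 37 degrees C; Dual-Glo, 10 min RT; normalized vehicle = 0%, zero RLU = -100%.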
p53null 32C tox: qHTS Screen for Compounds that Selectively Target Cancer Cells with p53 Mutations: Cytotoxicity of p53 Null Cells at the Permissive Temperature; 55,000 compounds, 0.62% hits; H1299-neo p53 null cells, ATP luminescence, 24 h, 32C; Potency, µM (titrated, usually from 46.1 µM), inactives show at the top dose activity change, negative = cytotoxicity, most hits filed as cytotoxic; AID 903, 2007;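 note: 0% = DMSO only and -100% = full killing by 100 µM tamoxifen; nearly all actives have a fitted effect of over 55% in size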
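ATP-content luminescence in p53-null H1299-neo cells after 24 h compound exposure (up to 46 uM) at 32C permissive temperature; 0% and 100% killing set by DMSO and 100 uM tamoxifen; Hill-equation AC50.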
Active calls of the source: *; u = inconclusive; x = not tested or not shown; [ ] = remark or other dose. Calls come from the whole dose curve; as a rule, active = well fitted curve in the direction sought with a large enough effect; inconclusive = small, poorly fitted or top-dose-only effect, or another doubt; inactive = no such curve, though single readings can be large; an effect the other way counts as inactive or inconclusive. Potency is the fitted concentration of half-maximal effect.

SMILES	HTT promoter inh	p53null 39C kill	HTT-AS promoter	p53null 32C tox
CCS(=O)(=O)N1CCc2cc(C(=O)Nc3cccc(C(C)=O)c3)ccc21	20.4%	u	0.2%	16.4%
COCCNC(=O)CSc1nnc(NC(=O)Nc2ccc(C)cc2)s1	21.0%	2.8%	u	12.6µM*
CCCc1ccc(OCC(=O)N2CCN(C(=O)COc3ccc(CCC)cc3OC)CC2)c(OC)c1	u	x	-25.9%	x
CCCCc1oc2ccc(NS(C)(=O)=O)cc2c1C(=O)c1ccc(OCCCN(CCCC)CCCC)cc1	u	x	-42.5%	x
COc1ccc(N(Cc2ccccc2)C(=O)c2nc(S(C)(=O)=O)ncc2Cl)cc1	u	11.2µM*	-93.5%	12.6µM*
O=C(Nc1cccc(Cl)c1)C1CCCN(c2nn3cc(-c4ccc(F)cc4)nc3s2)C1 (stereo unspecified)	3.98µM*	-21.1%	-64.0%	-2.5%
Cc1cc(C)cc(Nc2cc(C(=O)NCCCN(C)C3CCCCC3)c3ccccc3n2)c1	u	12.6µM*	-28.5%	u
COc1cc(/C=N/O)ccc1OCc1ccc(C(=O)O)cc1	x	8.91µM*	x	12.6µM*
Fc1ccc(-c2nnc(-c3ccc(Cl)cc3Cl)o2)cc1	x	11.2µM*	x	6.31µM*
O=C(NCc1cccc(Cl)c1)C1CCCN(c2nn3cc(-c4ccc(F)cc4)nc3s2)C1 (stereo unspecified)	2.51µM*	-11.0%	-70.2%	-14.4%
CCOC(=O)C=C[C@H](C[C@@H]1CCNC1=O)NC(=O)[C@@H](CC(=O)[C@@H](NC(=O)c1cc(C)on1)C(C)C)Cc1ccc(F)cc1	9.5%	x	10.6%	x
CCc1cccc(NS(=O)(=O)c2ccc3c(c2)CC(C)N3C(=O)C2CC2)c1 (stereo unspecified)	14.1µM*	-2.8%	-78.9%	42.4%
Cc1cccc2sc(N(Cc3cccnc3)C(=O)CCS(=O)(=O)c3ccccc3)nc12	35.6%	12.6µM*	10.6%	u
Cc1ccc(CN2CCCn3nc(C(=O)NCc4cc(C)ccc4C)cc3C2=O)cc1	28.2µM*	21.5%	-20.7%	9.9%
O=C(NCC(c1cccnc1)N1CCN(c2ccccc2F)CC1)C(=O)Nc1ccc(F)cc1F (stereo unspecified)	-28.2%	-3.8%	-8.8%	-2.1%
CCCCCc1nn2cc(-c3ccccc3)nc2s1	23.3%	15.8µM*	u	10µM*
Cc1ccc(C)c(N2CCN(C(=O)C3CCN(C(=O)c4cc5sccc5n4C)CC3)CC2)c1	u	68.6%	-43.1%	58.1%
CCOCc1cc(CN2CCN(c3cccc(Cl)c3)CC2)c(O)c2ncccc12	u	u	-37.0%	u
Cc1cc(Nc2nc(N[C@@H](C)c3ncc(F)cn3)ncc2Cl)n[nH]1	u	x	-36.2%	x
C[C@]1(c2nc3c(C(N)=O)cccc3[nH]2)CCCN1	-8.2%	x	-9.0%	x
O=C(Nc1cn[nH]c1-c1nc2ccc(CN3CCOCC3)cc2[nH]1)NC1CC1	u	x	-34.5%	x
CC(C)Cc1nn2cc(-c3cccc(Br)c3)nc2s1	u	15.8µM*	-32.2%	12.6µM*
COc1ccc(C(=O)COC(=O)c2cccc(NC(=O)c3ccc(OC)c(OC)c3)c2)cc1	u	u	-14.2%	15.8µM*
COc1cc2c(Nc3ccc(Cl)c(Cl)c3F)ncnc2cc1OCC1C[C@@H]2CN(C)C[C@H]2C1	u	x	-50.2%	x
O=C(Nc1cccc(C(F)(F)F)c1)c1ccc(F)c(S(=O)(=O)N2CCc3ccccc3C2)c1	28.2µM*	8.0%	-39.8%	3.5%
SMILES	HTT promoter inh	p53null 39C kill	HTT-AS promoter	p53null 32C tox
CN1CCC(COc2cnc(-c3cccc(Cn4nc(-c5cccc(C#N)c5)ccc4=O)c3)nc2)CC1	u	x	-43.0%	x
Cc1cccc(OCC(=O)Nc2nc3c(s2)CC(C(C)(C)C)CC3)c1C (stereo unspecified)	-5.7%	-7.8%	-8.2%	-8.8%
COC(=O)c1cc(S(=O)(=O)N2CCN(c3cccc(C)c3)C(C)C2)cn1C (stereo unspecified)	-12.9%	12.6µM*	0.5%	-10.4%
Cc1ccc(C)c(NC(=O)c2ccc3c(c2)CCCN3S(C)(=O)=O)c1	33.6%	1.1%	7.94µM*	-6.2%
CC(=O)c1cccc(Nc2nc(-c3cccc(C)c3)nc3ccccc23)c1	u	11.2µM*	4.3%[11.5 µM]	u
Cc1cc(C)c(NC(=O)Cn2c(=O)oc3cc(S(=O)(=O)N4CCCCCC4)ccc32)c(C)c1	10µM*	8.1%	-42.5%	-1.5%
CC1Cc2cc(S(=O)(=O)NCc3ccccc3)ccc2N1C(=O)C1CCC1 (stereo unspecified)	u	-3.8%	-30.2%	6.5%
CCOc1ccc(NC(=O)N(Cc2ccc(CC)cc2)Cc2cn[nH]c2-c2ccc(OC)cc2)cc1	u	-5.8%	-20.1%	0.6%
COc1ccc(-n2cc(-c3ccc4c(c3)OCO4)n(CC(=O)Nc3cc(Cl)ccc3C)c2=O)cc1	26.5%	10µM*	8.0%	15.8µM*
COc1ccccc1C(=O)N1c2ccccc2C(C)(c2ccc(Cl)cc2)CC1(C)C (stereo unspecified)	25.1µM*	16.6%	-50.1%	54.5%
COc1ccccc1CNS(=O)(=O)c1cc(C(=O)Nc2cccc(C(F)(F)F)c2)ccc1F	28.2µM*	-2.9%	-46.9%	41.8%
O=C(CSc1nc2c(oc3ccccc32)c(=O)[nH]1)Nc1cccc(Cl)c1	6.4%	10µM*	11.4%	10µM*
O=C(NCCc1ccccc1)c1ccc2c(c1)nc1n2CCOC1	u	10µM*	-50.7%	7.94µM*
CC(C)(C)C1CCc2nc(NC(=O)c3cccc(Cl)c3)sc2C1 (stereo unspecified)	0.355µM*	-21.3%	-75.7%	-19.2%
CCc1ccc(NC(=O)C2CCN(c3nn4cc(-c5ccc(OC)cc5)nc4s3)CC2)cc1	6.6%	-7.0%	2.4%	-0.1%
Cc1ccc(NC(=O)c2cc3c(s2)CCCC3)cc1S(=O)(=O)Nc1ccccc1Cl	x	8.7%	x	35.0%
Cc1cccc(N2CCN(C(=O)C3CCCN(S(=O)(=O)c4ccc5c(c4)oc(=O)n5C)C3)CC2)c1C (stereo unspecified)	5.01µM*	4.1%	-45.3%	7.7%
CC=C(C)C(=O)O[C@H]1C(C)=C[C@]23C(=O)[C@@H](C=C(CO)[C@@H](O)[C@]12O)[C@H]1[C@@H](C[C@H]3C)C1(C)C	-10.5%	x	3.9%	x
C=CC(=O)N1CCC[C@@H](n2nc(-c3ccc(Oc4ccccc4)cc3)c3c(N)ncnc32)C1	-1.0%	x	-17.9%	x
O=C(Nc1ccc2c(c1)CCC2)C1CCCO1 (stereo unspecified)	x	-17.6%	x	-10.2%
Cc1nn2cc(-c3ccc(OC(C)C)cc3)nc2s1	-38.9%	12.6µM*	u	15.8µM*
Cc1ccc(NC(=O)c2cccc(N3CCCS3(=O)=O)c2)cc1	10.0%	u	u	u
COc1cccc(NC(=O)CSc2nnc(NC(=O)NC3CCCCC3)s2)c1	28.7%	-9.8%	u	12.6µM*
CNC(=O)c1ccc(Nc2cc(Nc3ccccc3S(=O)(=O)C(C)C)c3cc[nH]c3n2)nc1	-16.6%	x	-37.3%	x
Cc1ccccc1NC(=O)c1ccc(Cl)c(S(=O)(=O)N2CCCCCC2)c1	u	u	-32.1%	1.7%
CCC=CC[C@H]1C(=O)CC[C@@H]1CC(=O)OC	9.3%	x	-4.4%	x
